# In PubChem BioAssay (NCI):
# This is part of a sample that, as a whole, favours compounds with a hit. Of some 83,000 tested, about 20% had one in any assay.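 Step 1: grow cells in 96-well plates. Step 2: add test compound at a single concentration. Step 3: incubate 48 h. Step 4: record percent growth.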 A number with no mark means an inactive call. Active and inactive are the calls of the source. The calls were made as follows: active = growth percent below 10; inactive = the rest.
# Assays:
# Assay in all cases: NCI-60 one-dose screen, 48 h (100 = growth as untreated, 0 = no growth, -100 = all killed)
# RPMI-8226 leukemia = tested on: RPMI-8226 leukemia
# OVCAR-8 ovarian = tested on: OVCAR-8 ovarian
# OVCAR-5 ovarian = tested on: OVCAR-5 ovarian
# OVCAR-4 ovarian = tested on: OVCAR-4 ovarian
# SK-OV-3 ovarian = tested on: SK-OV-3 ovarian
# IGROV1 ovarian = tested on: IGROV1 ovarian
# OVCAR-3 ovarian = tested on: OVCAR-3 ovarian
# HS 578T breast = tested on: HS 578T breast
# NCI/ADR-RES ovarian = tested on: NCI/ADR-RES ovarian
# T-47D breast = tested on: T-47D breast
# BT-549 breast = tested on: BT-549 breast
# MDA-MB-435 melanoma = tested on: MDA-MB-435 melanoma
# SW-620 colon = tested on: SW-620 colon
# MCF7 breast = tested on: MCF7 breast
# HCT-116 colon = tested on: HCT-116 colon
# HCC-2998 colon = tested on: HCC-2998 colon
# KM12 colon = tested on: KM12 colon
# MDA-MB-468 breast = tested on: MDA-MB-468 breast
# SR leukemia = conditions: 10 µM unless noted
structure (smiles),measurement,setting,value
CC/C(=C(/c1ccc(O)cc1)c1ccc(OCCN(C)C(=O)CCOCCNC(=O)Cc2ccc3c(c2)CN([C@@H]2CCC(=O)NC2=O)C3=O)cc1)c1ccccc1,growth,RPMI-8226 leukemia; 1 µM,88%
same,growth,RPMI-8226 leukemia; 10 µM,78.3%
same,growth,OVCAR-8 ovarian; 1 µM,87.8%
same,growth,OVCAR-8 ovarian; 10 µM,34.7%
same,growth,OVCAR-5 ovarian; 1 µM,97.5%
same,growth,OVCAR-5 ovarian; 10 µM,86.7%
same,growth,OVCAR-4 ovarian; 1 µM,102%
same,growth,OVCAR-4 ovarian; 10 µM,75.7%
same,growth,SK-OV-3 ovarian; 1 µM,88.7%
same,growth,SK-OV-3 ovarian; 10 µM,79.6%
same,growth,IGROV1 ovarian; 1 µM,57.5%
same,growth,IGROV1 ovarian; 10 µM,30.4%
same,growth,OVCAR-3 ovarian; 1 µM,102%
same,growth,OVCAR-3 ovarian; 10 µM,68.4%
same,growth,HS 578T breast; 1 µM,61.4%
same,growth,HS 578T breast; 10 µM,30.4%
same,growth,NCI/ADR-RES ovarian; 1 µM,109%
same,growth,NCI/ADR-RES ovarian; 10 µM,99.6%
same,growth,T-47D breast; 1 µM,20.9%
same,growth,T-47D breast; 10 µM,25%
same,growth,BT-549 breast; 1 µM,-12.9% (active)
same,growth,BT-549 breast; 10 µM,-25.9% (active)
same,growth,MDA-MB-435 melanoma; 1 µM,104%
same,growth,MDA-MB-435 melanoma; 10 µM,85%
same,growth,SW-620 colon; 1 µM,70.6%
same,growth,SW-620 colon; 10 µM,36%
same,growth,MCF7 breast; 1 µM,34.7%
same,growth,MCF7 breast; 10 µM,31.5%
same,growth,HCT-116 colon; 1 µM,100%
same,growth,HCT-116 colon; 10 µM,92.4%
same,growth,HCC-2998 colon; 1 µM,97.3%
same,growth,HCC-2998 colon; 10 µM,78.3%
same,growth,KM12 colon; 1 µM,95.3%
same,growth,KM12 colon; 10 µM,66.7%
same,growth,MDA-MB-468 breast; 1 µM,-2.35% (active)
same,growth,MDA-MB-468 breast; 10 µM,-18.2% (active)
COc1cc(CNC(=O)C[C@H](C)CCC=C(C)C)ccc1OCc1cn(-c2ccccc2Cl)nn1,growth,SR leukemia,48.5%
same,growth,RPMI-8226 leukemia; 10 µM unless noted,47.6%
same,growth,OVCAR-8 ovarian; 10 µM unless noted,49.8%
same,growth,OVCAR-5 ovarian; 10 µM unless noted,93.1%
same,growth,OVCAR-4 ovarian; 10 µM unless noted,33.3%
same,growth,SK-OV-3 ovarian; 10 µM unless noted,83%
same,growth,IGROV1 ovarian; 10 µM unless noted,87.1%
same,growth,HS 578T breast; 10 µM unless noted,81%
same,growth,NCI/ADR-RES ovarian; 10 µM unless noted,24%
same,growth,T-47D breast; 10 µM unless noted,9.14% (active)
same,growth,BT-549 breast; 10 µM unless noted,28.2%
same,growth,MDA-MB-435 melanoma; 10 µM unless noted,66.5%
same,growth,SW-620 colon; 10 µM unless noted,80.2%
same,growth,MCF7 breast; 10 µM unless noted,40.6%
same,growth,HCT-116 colon; 10 µM unless noted,49.7%
same,growth,HCC-2998 colon; 10 µM unless noted,91.9%
same,growth,KM12 colon; 10 µM unless noted,63%
same,growth,MDA-MB-468 breast; 10 µM unless noted,28.5%
Oc1ccc(Cl)c(Nc2nc(SCCN3CCOCC3)nc3c2cnn3CC(Cl)c2ccc(Br)cc2)c1 (stereo unspecified),growth,RPMI-8226 leukemia; 10 µM unless noted,19.2%
same,growth,OVCAR-8 ovarian; 10 µM unless noted,16.5%
same,growth,OVCAR-5 ovarian; 10 µM unless noted,50.4%
same,growth,OVCAR-4 ovarian; 10 µM unless noted,31.7%
same,growth,SK-OV-3 ovarian; 10 µM unless noted,65.8%
same,growth,IGROV1 ovarian; 10 µM unless noted,1.12% (active)
same,growth,OVCAR-3 ovarian; 10 µM unless noted,29.9%
same,growth,HS 578T breast; 10 µM unless noted,-15.5% (active)
same,growth,NCI/ADR-RES ovarian; 10 µM unless noted,13.5%
same,growth,T-47D breast; 10 µM unless noted,0% (active)
same,growth,MDA-MB-435 melanoma; 10 µM unless noted,12%
same,growth,SW-620 colon; 10 µM unless noted,30.4%
same,growth,MCF7 breast; 10 µM unless noted,5.55% (active)
same,growth,HCT-116 colon; 10 µM unless noted,13.8%
same,growth,HCC-2998 colon; 10 µM unless noted,9.56% (active)
same,growth,KM12 colon; 10 µM unless noted,17.1%
same,growth,MDA-MB-468 breast; 10 µM unless noted,-26.7% (active)
CC1=C(C(=O)OC(C)C)C(c2ccc(O)cc2)NC(=O)N1 (stereo unspecified),growth,RPMI-8226 leukemia; 10 µM unless noted,98.9%
same,growth,OVCAR-8 ovarian; 10 µM unless noted,108%
same,growth,OVCAR-5 ovarian; 10 µM unless noted,105%
same,growth,OVCAR-4 ovarian; 10 µM unless noted,100%
same,growth,SK-OV-3 ovarian; 10 µM unless noted,106%
same,growth,IGROV1 ovarian; 10 µM unless noted,109%
same,growth,OVCAR-3 ovarian; 10 µM unless noted,108%
same,growth,HS 578T breast; 10 µM unless noted,99.8%
same,growth,NCI/ADR-RES ovarian; 10 µM unless noted,99.8%
same,growth,T-47D breast; 10 µM unless noted,101%
same,growth,BT-549 breast; 10 µM unless noted,96.1%
same,growth,MDA-MB-435 melanoma; 10 µM unless noted,99.9%
same,growth,SW-620 colon; 10 µM unless noted,103%
same,growth,MCF7 breast; 10 µM unless noted,98.6%
same,growth,HCT-116 colon; 10 µM unless noted,97.1%
same,growth,HCC-2998 colon; 10 µM unless noted,111%
same,growth,KM12 colon; 10 µM unless noted,111%
same,growth,MDA-MB-468 breast; 10 µM unless noted,103%
CCC(=O)c1cc(C(=O)OC)c2ccc3c4ccccc4ccc3n12,growth,RPMI-8226 leukemia; 10 µM unless noted,84.9%
same,growth,OVCAR-8 ovarian; 10 µM unless noted,71.5%
same,growth,OVCAR-5 ovarian; 10 µM unless noted,73.8%
same,growth,OVCAR-4 ovarian; 10 µM unless noted,1.22% (active)
same,growth,SK-OV-3 ovarian; 10 µM unless noted,122%
same,growth,IGROV1 ovarian; 10 µM unless noted,70.2%
same,growth,OVCAR-3 ovarian; 10 µM unless noted,67.5%
same,growth,HS 578T breast; 10 µM unless noted,63.3%
same,growth,NCI/ADR-RES ovarian; 10 µM unless noted,76.6%
same,growth,T-47D breast; 10 µM unless noted,75.8%
same,growth,BT-549 breast; 10 µM unless noted,112%
same,growth,MDA-MB-435 melanoma; 10 µM unless noted,93.6%
same,growth,SW-620 colon; 10 µM unless noted,84.4%
same,growth,MCF7 breast; 10 µM unless noted,80.5%
same,growth,HCT-116 colon; 10 µM unless noted,35%
same,growth,HCC-2998 colon; 10 µM unless noted,99.8%
same,growth,KM12 colon; 10 µM unless noted,84.7%
same,growth,MDA-MB-468 breast; 10 µM unless noted,83.6%
Cn1cc(-c2cc(N)n3nc(-c4c[nH]c5ccc(Cl)cc45)cc3n2)c2cccnc21,growth,RPMI-8226 leukemia; 10 µM unless noted,-17.8% (active)
same,growth,OVCAR-8 ovarian; 10 µM unless noted,-76.2% (active)
same,growth,OVCAR-5 ovarian; 10 µM unless noted,-82.5% (active)
same,growth,OVCAR-4 ovarian; 10 µM unless noted,-42% (active)
same,growth,SK-OV-3 ovarian; 10 µM unless noted,-73.5% (active)
same,growth,IGROV1 ovarian; 10 µM unless noted,-77.7% (active)
same,growth,OVCAR-3 ovarian; 10 µM unless noted,-71.3% (active)
same,growth,HS 578T breast; 10 µM unless noted,-26.2% (active)
same,growth,NCI/ADR-RES ovarian; 10 µM unless noted,-73.8% (active)
same,growth,T-47D breast; 10 µM unless noted,-65.9% (active)
same,growth,MDA-MB-435 melanoma; 10 µM unless noted,-84.2% (active)
same,growth,SW-620 colon; 10 µM unless noted,-72.8% (active)
same,growth,MCF7 breast; 10 µM unless noted,-81.2% (active)
same,growth,HCT-116 colon; 10 µM unless noted,-90.7% (active)
same,growth,HCC-2998 colon; 10 µM unless noted,-98.5% (active)
same,growth,KM12 colon; 10 µM unless noted,-70.2% (active)
same,growth,MDA-MB-468 breast; 10 µM unless noted,-93.7% (active)
COc1cc(CNC(=O)C[C@H](C)CCC=C(C)C)ccc1OCc1cn(-c2cccc(C(F)(F)F)c2)nn1,growth,RPMI-8226 leukemia; 10 µM unless noted,89.8%
same,growth,OVCAR-8 ovarian; 10 µM unless noted,28.1%
same,growth,OVCAR-5 ovarian; 10 µM unless noted,97.5%
same,growth,OVCAR-4 ovarian; 10 µM unless noted,45.1%
same,growth,SK-OV-3 ovarian; 10 µM unless noted,89%
same,growth,IGROV1 ovarian; 10 µM unless noted,102%
same,growth,OVCAR-3 ovarian; 10 µM unless noted,103%
same,growth,HS 578T breast; 10 µM unless noted,94.3%
same,growth,NCI/ADR-RES ovarian; 10 µM unless noted,44%
same,growth,BT-549 breast; 10 µM unless noted,92.3%
same,growth,MDA-MB-435 melanoma; 10 µM unless noted,74.9%
same,growth,SW-620 colon; 10 µM unless noted,38.7%
same,growth,MCF7 breast; 10 µM unless noted,56.8%
same,growth,HCT-116 colon; 10 µM unless noted,12.5%
same,growth,HCC-2998 colon; 10 µM unless noted,111%
same,growth,KM12 colon; 10 µM unless noted,85%
same,growth,MDA-MB-468 breast; 10 µM unless noted,64.9%
